From PubChem BioAssay
Rab9 prom act: activators of Rab9 promoter; Huh7 Rab9 promoter-luciferase reporter, luminescence, 24 h; Potency, µM (highest dose often 9.22 µM), for inactives: at the top dose activation, negative = inhibition, usual class: activators; actives 2.8% (n = 320,000); further: % of control where 0% means no effect; nearly all actives have a fitted effect of over 60% in size
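Luminescence read-out: Huh7 cells stably expressing Rab9-luciferase, treated 24 h with compound at 37 °C, then lysed with luciferase reagent for 10 min at ambient before reading.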
ELG1 genotox: inducers of genotoxicity in HEK293T ELG1-luciferase cells | HEK293T ELG1-luciferase reporter, luminescence, 16 h | Potency, µM (highest dose often 46 µM), inactives show at the highest dose activity change, positive = activation, actives largely listed as activators | actives 1.3% (n = 330,000); further: % of control where 0% means no effect; nearly all actives have a fitted effect of over 60% in size
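16 hr compound incubation (37 °C, 5% CO2) of HEK293T cells carrying luciferase-tagged ELG1; luciferase then measured by ONE-Glo luminescence after 30 min at RT.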
FLuc modulator: firefly luciferase modulation, counter-screen for miR-21 project | P08659 | AID 588342 | actives 6.9% (n = 360,000) | Potency, µM (doses to about 57.5 µM), inactives show at the top dose activity change, negative = inhibition, hits mostly inhibitors | purified FLuc, Km substrates, luminescence inhibition;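 further: plate controls were vehicle for no effect and reference inhibitor for full effect; nearly all actives have a fitted effect of over 55% in size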
Target sequence (P08659 whole entry, looked up): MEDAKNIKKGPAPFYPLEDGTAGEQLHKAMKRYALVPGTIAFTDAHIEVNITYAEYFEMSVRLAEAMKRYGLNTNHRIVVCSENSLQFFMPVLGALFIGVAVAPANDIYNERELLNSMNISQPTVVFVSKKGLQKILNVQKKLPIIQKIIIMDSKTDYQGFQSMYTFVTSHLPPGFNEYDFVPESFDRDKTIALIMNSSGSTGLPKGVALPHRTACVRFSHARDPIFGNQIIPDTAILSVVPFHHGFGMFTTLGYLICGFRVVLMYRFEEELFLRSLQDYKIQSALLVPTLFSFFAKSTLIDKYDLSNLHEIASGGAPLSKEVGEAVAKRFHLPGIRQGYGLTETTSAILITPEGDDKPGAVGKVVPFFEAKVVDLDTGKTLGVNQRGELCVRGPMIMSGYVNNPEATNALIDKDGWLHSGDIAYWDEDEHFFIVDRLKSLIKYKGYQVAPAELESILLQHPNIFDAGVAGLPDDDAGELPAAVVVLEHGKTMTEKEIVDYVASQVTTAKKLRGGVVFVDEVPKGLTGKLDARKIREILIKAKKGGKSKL
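Biochemical qHTS of compounds, final roughly 60 µM downward over six points, against 10 nM purified firefly luciferase using Km concentrations of substrates (10 uM D-luciferin, 10 uM ATP) in Tris acetate pH 7.5 buffer; luminescence output.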
SMN2 splice enh: increases expression of the SMN2 splice variant; HEK293 SMN2-luciferase splicing reporter, luminescence, 30-36 h; actives 2.8% (n = 210,000); AID 1458; Potency, µM (top dose mostly 46.1 µM), for inactives: at the top dose activity change, positive = activation, hits mostly activators; further: % of control where 0% means no effect; nearly all actives have a fitted effect of over 55% in size
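HEK293 cells carry an SMN2 minigene-luciferase reporter in which exon 7 inclusion puts luciferase in frame. Cells were seeded at 2000 cells/well, attached for 10-12 hours, then exposed to compounds for 30-36 hours at 37C before ONE-Glo luminescence.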
ELG1 DNA repair: blocks ELG1-dependent DNA repair in HEK293T cells; HEK293T ELG1-luciferase reporter, luminescence, 16 h; DNA damage induced by 5-fluorouridine; Potency, µM (series often up to 46.1 µM), for the others: top-dose activity change, negative = inhibition, hits mostly inhibitors; actives 2.3% (n = 330,000); further: on the % scale 0 is the no-effect control and ±100 the full control effect; nearly all actives have a fitted effect of over 55% in size
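Step one: seed 2,000 cells per well. Step two: pin-transfer compound or DMSO alongside 5-fluorouridine. Step three: incubate 16 hr, 37 °C, 5% CO2. Step four: add ONE-Glo, wait 30 min, read luminescence.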
NPC1 promoter act: NPC1 promoter activation | Huh7 NPC1 promoter luciferase reporter, 24 h | Potency, µM (highest dose often 9.22 µM), for the others: at the top dose activation, hits mostly activators | actives 2.4% (n = 320,000); further: % of control where 0% means no effect; nearly all actives have a fitted effect of over 60% in size
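In 1536-well qHTS, Huh7 cells harboring an NPC1 promoter–luciferase construct received compound for 24 h; activation was quantified by luminescence following luciferase reagent addition.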
* marks the source's active call; other numbers are inactive results; ? = inconclusive; . = no result given; [ ] = dose if it differs, or a comment. Sampled rows, rich in hits. Any-hit rate of the full collection: about 9.2%. The call rests on the fitted dose curve; in most records, active means well fitted curve in the direction sought with a large enough effect; inconclusive means small, poorly fitted or top-dose-only effect, or another doubt; inactive means no such curve, though single readings can be large; an effect the other way counts as inactive or inconclusive. Potency means the concentration at half of the fitted maximal effect.

SMILES | Rab9 prom act | ELG1 genotox | FLuc modulator | SMN2 splice enh | ELG1 DNA repair | NPC1 promoter act
COc1ccc(NC(=S)NC(=O)c2ccc(Br)o2)cc1 | 3.16µM* | ? | 9.53µM* | 8.91µM* | ? | ?
O=C1NC(=O)C2(COC(c3cccc([N+](=O)[O-])c3)OC2)S1 (configuration not stated) | 2.9% | -0.6% | -2.3% | -4.0% | -19.5% | -1.4%
c1cnc(N2CCN(c3ncnc4c3oc3ccccc34)CC2)nc1 | 8.5% | 12.4% | -0.8% | . | 6.3% | -1.7%
O=C(N/N=C/c1ccsc1)c1ccc2ccccc2n1 | ? | 12.8% | 21.3µM* | 27.3% | ? | 22.0%
Cc1cccc(-c2nnc(SCC(=O)N3CCCC3)o2)c1 | 3.98µM* | ? | 26.9µM* | . | ? | 3.55µM*
O=C(Nc1nnc(C2CC2)s1)C1Cc2ccccc2CN1S(=O)(=O)c1ccccc1F (configuration not stated) | 23.6% | 1.2% | ? | 0.3% | ? | ?
c1ccc(C(Cc2nc(-c3cccnc3)no2)c2ccccc2)cc1 | 0.4% | -16.7% | -2.8% | -0.7% | ? | -1.9%
Cc1ccc(C(=O)NC(C)CCc2ccccc2)cc1S(=O)(=O)N1CCOCC1 (configuration not stated) | . | 0.0% | . | . | 18.3µM* | .
CCOC(=O)c1sc(-c2ccccn2)nc1C | 5.9% | 12.5% | 26.9µM* | 16.5% | ? | -2.5%
O=C(NNC(=S)Nc1ccccc1Cl)c1ccccc1Br | 3.98µM* | 3.66µM* | 10.7µM* | . | ? | 2.82µM*
COc1cc(OC)cc(C(=O)N2CCC3(CC2)NCCc2[nH]cnc23)c1 | -0.4% | -0.8% | 0.9% | . | 15.6% | -2.9%
CN1CCN(CCCNC(=O)CCCOc2cc(=O)n(C)c3ccccc23)CC1 | -10.1% | 5.0% | 14.7% | 16.3% | ? | -4.8%
Cc1onc(-c2ccccc2)c1C(=O)Nc1nc(-c2ccccc2)cs1 | ? | ? | 19µM* | ? | ? | 12.4%
CN1C(=S)SC2CS(=O)(=O)CC21C (configuration not stated) | -0.5% | 0.9% | -1.1% | . | 0.1% | 3.1%
Cc1csc(NC(=O)c2ccc3c(=O)n4c(nc3c2)CCCCC4)n1 | 1.12µM* | 15.9% | 8.49µM* | . | ? | 3.55µM*
COCCn1c(SCC(=O)NCc2ccc3c(c2)OCO3)nnc1-c1c[nH]c2ccccc12 | 0.7% | -5.1% | 1.8% | -13.7% | ? | 0.0%
CCn1c(C(=O)NCc2ccc(F)cc2)cc2oc3ccccc3c21 | . | . | 0.8% | ? | . | .
Cc1cc(NC(=O)CCCN2C(=O)/C(=C/c3ccccc3Cl)SC2=S)no1 | 0.4% | -9.2% | -0.9% | . | ? | 2.4%
CCC(C(=O)O)N1C(=O)/C(=C/C(C)=C/c2ccccc2)SC1=S (configuration not stated) | 3.6% | 0.1% | -1.9% | . | -9.5% | -5.0%
CN(C)C(=O)COC(=O)c1ccccc1Nc1ccc(SC(F)F)cc1 | ? | ? | 26.9µM* | 12.6µM* | ? | ?
O=C(CCCn1c(=S)[nH]c2cc3c(cc2c1=O)OCO3)N1CCN(c2ccccc2)CC1 | -5.0% | -7.5% | 0.8% | -23.0% | -2.5% | -7.2%
COc1ccc(OCc2nc3ccccc3[nH]2)cc1 | 0.562µM* | 1.84µM* | 3.38µM* | 11.2µM* | ? | 1.58µM*
O=C(CSc1nnc2ccccn12)c1ccc(Cl)cc1 | 3.55µM* | ? | ? | -8.4% | ? | 22.6%
CN(Cc1cn(-c2ccccc2)nc1-c1ccc(F)cc1)C(=O)CCC(=O)O | -2.8% | 4.0% | 12µM* | 14.3% | ? | -2.2%
COc1c(O)cccc1/C=N/NC(=O)Cn1ccnc1C | -6.8% | 15.8% | -2.9% | . | 23.1µM* | -2.7%
O=C(CN1CC[n+]2c(-c3ccccc3)csc21)c1ccc(Br)cc1 | -5.5% | -11.2% | -1.6% | . | 16.4µM* | -7.9%
COc1ccc2sc(N(CCCN(C)C)C(=O)c3nc4ccccc4s3)nc2c1 | 12.5% | 4.2% | -11.1% | 9.6% | ? | -0.4%
O=C(Nc1ncccc1O)c1ccc2c(c1)OCO2 | 3.55µM* | ? | ? | . | ? | 3.98µM*
